Results: PubChem BioAssay AID687014 (The Scripps Research Institute Molecular Screening Center, 2013)
Among all 370,000 compounds or so, about 6,800 (1.8%) were called active.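 How the source made its calls: active means activation above a cutoff set at the mean of all screened compounds plus 3 SD (cut at about 10% in these data); inactive means the rest.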 The full list was thinned out, with actives kept by preference.

System: Nuclear hormone receptor DAF-12 (Heterodera glycines), GAL4 fusion
Test: hgDAF-12 GAL4 fusion reporter activation – cell-based, luminescence, HEK293, UAS-luciferase, primary screen (AID 687014);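 further: 0% = DMSO wells and 100% = sodium butyrate wells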
Conditions: HEK293 GAL4-hgDAF12 UAS-luciferase reporter, agonist luminescence; at 6.8 µM; stronger effect = higher value; normalized to butyrate control

SMILES | activation
Cc1cc(C)cc(NC(=O)N2CCC(N(C)CCC(C)C)CC2)c1 | 3.99% (inactive)
OCCN1CCN(c2ncnc3c2ncn3[C@H]2CN(Cc3ccco3)C[C@@H](CO)O2)CC1 | 0.95% (inactive)
COc1ccc(-c2ccccc2C2Cc3nnccc3CN2C(=O)Nc2ccccc2)cc1 (stereo unspecified) | -0.36% (inactive)
CC(=O)c1sc(N/N=C/c2ccc(C(C)C)cc2)nc1C | 14.4% (active)
O=C(CN1CCN(c2ccc(O)cc2)CC1)Nc1ccc(-c2ccccc2)cc1 | 0.81% (inactive)
O=C1c2ccccc2C(c2nc3ccccc3[nH]2)N1c1ccccc1 (stereo unspecified) | 5.38% (inactive)
CC(=O)c1cc(-c2ccc3ccccc3c2)c(=O)n2c1CCC2 | 0.58% (inactive)
O=C(NCCC1=CCCCC1)c1ccc(Cl)c([N+](=O)[O-])c1 | 4.8% (inactive)
CCN(C(=O)CSc1ncnc2c1cnn2-c1ccccc1)C1CCS(=O)(=O)C1 (stereo unspecified) | 1.12% (inactive)
CC(=O)OCCN1CCCC12CCC(c1ccccc1)CC2 (stereo unspecified) | -0.9% (inactive)
COC(=O)[C@]12C[C@H](CC(=O)NCc3ccccc3)C(=O)N(Cc3ccccc3)C1=C[C@H](COCc1ccccc1)O[C@@H]2C | -0.41% (inactive)
CCC1(C)COC(c2ccc(OC)c(OC)c2)OC1 (stereo unspecified) | -1.37% (inactive)
Cc1cc(N=Nc2ccc3ccccc3c2)ccc1O | 15.6% (active)
CCOC(=O)[C@@]12CCC3=C1N(CCC3)C(=O)[C@H](CC(=O)N1CCN(C(=O)c3ccco3)CC1)C2 | -0.79% (inactive)
COc1cccc(NC(=O)N(C)C[C@@H]2OCc3cn(nn3)CCCC(=O)N([C@@H](C)CO)C[C@H]2C)c1 | -1.94% (inactive)
O=C(Nc1ccc2c(c1)OCO2)c1sc2cc(Cl)ccc2c1Cl | -1.79% (inactive)
O=C(NCc1ccccc1)[C@@H]1CCCN1C(=O)[C@@H](NS(=O)(=O)c1ccc(F)cc1F)C1CCCCC1 | -0.9% (inactive)
COc1cccc(-c2cc(CNC(=O)[C@@H](Cc3ccccc3)NC(=O)[C@H]3O[C@@H](n4cnc(C(N)=O)n4)[C@H](O)[C@@H]3O)no2)c1 | 3.48% (inactive)
COc1ccc2c(C(C)c3ccc(N)cc3)cn(C)c2c1 (stereo unspecified) | 0.29% (inactive)
COCCCNC(=O)C[C@H]1C[C@@]2(C(=O)OC)C(=C[C@H](C(C)(C)C)O[C@@H]2C)N(Cc2ccc(Cl)cc2Cl)C1=O | -0.78% (inactive)
C=CCOC/C=C/C#CCN(CC=C)Cc1ccc(OC)cc1OC | 5.3% (inactive)
CCOC(=O)C1=C(C)c2ccccc2OC1C(=O)OCC (stereo unspecified) | 12.1% (active)
Cc1ccc(-c2noc(-c3ccccc3C(=O)NCC3CCCO3)n2)cc1 (stereo unspecified) | 3.26% (inactive)

SMILES | activation
CN(CCO)c1cccc2c1S(=O)(=O)N(Cc1cn(Cc3ccc(C(F)(F)F)cc3)nn1)Cc1ccccc1O2 | 4.36% (inactive)
O=C(NCc1cccnc1)c1nc(-c2cccs2)no1 | 4.85% (inactive)
COc1ccc(C2=NN(C(=O)c3ccccc3C(=O)O)C(c3ccccc3O)C2)cc1 (stereo unspecified) | 16.4% (active)
CCNc1nc(-c2cc3ccccc3o2)cs1 | 12.5% (active)
CSc1ccc(/C=N/NC(=O)c2cccc(Cl)c2)cc1 | 15.8% (active)
Cc1ccn(-c2cccc(-n3ccc(C)n3)n2)n1 | 18.1% (active)
COc1ccc(-c2csc(-c3cccs3)n2)cc1OC | 14.5% (active)
Brc1ccc(/C=N/N2CCN(C3c4ccccc4-c4ccccc43)CC2)s1 | 0.61% (inactive)
Cc1csc(SCC(=O)Nc2ccc(C)c(S(=O)(=O)N(C)C)c2)n1 | 0.79% (inactive)
Cc1ccc2nc(-c3ccc(Br)cc3)cn2c1 | -6.8% (inactive)
COC(=O)[C@]12C[C@H](CC(=O)N3CCN(C(=O)C4CC4)CC3)C(=O)N(Cc3ccc4c(c3)OCO4)C1=C[C@H](C(C)(C)C)O[C@@H]2C | 0.51% (inactive)
Cc1ccc2c(c1)N(CC(=O)NCCc1ccc(Cl)cc1)C(=O)c1cccnc1O2 | 0.09% (inactive)
COc1cccc(Cn2cc(COC(=O)Nc3ccc(F)cc3)nn2)c1 | -2.67% (inactive)
O=C(NCCCN1CCOCC1)c1cnn2c(-c3ccccc3)cc(-c3ccccc3)nc12 | -2.14% (inactive)
Cc1ccc(COc2ccc(/C=N/NC(=O)CN3CCCCC3)cc2)cc1 | 10.7% (active)
O=C(CSc1nnc(COc2ccccc2)n1-c1ccc(Cl)cc1)Nc1ccc2c(c1)OCO2 | -1.26% (inactive)
Cc1ccc(C(=O)C2CCN(CC(=O)NCCC(C)C)CC2)cc1 | -0.75% (inactive)
COC(=O)CCC(=O)N1CCCC(CO)(Cc2ccccc2)C1 (stereo unspecified) | 11.1% (active)
COc1ccc(CN(C)Cc2nc3cc(OC)c(OC)cc3c(=O)[nH]2)c(OC)c1 | -1.81% (inactive)
Cc1ccc(-n2c(COc3ccccc3)nnc2SCC(=O)Nc2ccc3c(c2)OCCO3)cc1 | -0.21% (inactive)
COc1ccc(C2CC(c3ccccc3)=NN2C(=O)c2ccc(Cl)c([N+](=O)[O-])c2)cc1 (stereo unspecified) | -2.91% (inactive)
COc1ccc(OC)c(NC(=O)C2CCCN2S(=O)(=O)c2ccc3c(c2)CC(C)N3C(C)=O)c1 (stereo unspecified) | -2.45% (inactive)
Cc1ccc(NNC(=O)c2cccs2)cc1Cl | 1.51% (inactive)

SMILES | activation
O=C(NCCCN1CCOCC1)c1ccccc1NS(=O)(=O)c1ccc(F)cc1 | -1.36% (inactive)
Cc1ccc(CN2CCN(Cc3ccccc3-c3ccco3)CC2CCO)o1 (stereo unspecified) | -2.88% (inactive)
COc1cccc(-c2nc3cc(C)ccc3o2)c1 | 17.6% (active)
CCN(CC)C(=O)CSc1nc2ccccc2o1 | 4.9% (inactive)
O=C(COC(=O)/C=C/c1ccc2c(c1)OCO2)NC1CCS(=O)(=O)C1 (stereo unspecified) | -2.83% (inactive)
Cc1ccc(C)c(CN2CCC(CNC(=O)C3CCCN(c4ncnc5c4nc4n5CCCCC4)C3)CC2)c1 (stereo unspecified) | -0.85% (inactive)
CC(c1ccc(N)cc1)c1cn(C)c2ccccc12 (stereo unspecified) | -1.36% (inactive)
CC(NC(=O)Nc1cccc([N+](=O)[O-])c1)c1ccc2c(c1)OCO2 (stereo unspecified) | -1.33% (inactive)
CC(C)CNS(=O)(=O)CC1NCCc2ccccc21 (stereo unspecified) | -0.34% (inactive)
COc1ccc(C2=CN(Cc3ccccc3)C(c3ccc(OC)cc3)CC2=O)cc1 (stereo unspecified) | 1.21% (inactive)
CC(C)C(=O)NCc1cc(-c2ccc(Cl)cc2)no1 | -0.54% (inactive)
O=C(NCC1CCCO1)c1cc2c(s1)CCCC2 (stereo unspecified) | 7.29% (inactive)
NC(=O)Cc1ccc2sc(-c3ccccc3)nc2c1 | 16.9% (active)
COc1ccc(CC(=O)NCc2nnc(SCC(=O)Nc3ncc(C)s3)n2C)cc1 | 3.07% (inactive)
Cc1ccc(OCc2nc3ccccc3n2C)cc1 | 13.2% (active)
O=C(Nc1ccn(Cc2ccccc2)n1)c1n[nH]c([N+](=O)[O-])c1Cl | 16.8% (active)
Cc1cc(NS(=O)(=O)c2ccc(NC(=O)CSc3nnc(-c4ccc(C(C)(C)C)cc4)n3Cc3ccco3)cc2)nc(C)n1 | 0.44% (inactive)
O=c1[nH]c(-c2ccccc2)cn1C1CCN(Cc2ccc(-c3nc4ccc(F)cc4nc3-c3ccccc3)cc2)CC1 | 2.08% (inactive)
O=C(NCc1ccc(Cl)cc1)C1CCCN(c2nc3ccccc3o2)C1 (stereo unspecified) | -0.62% (inactive)
O=C(C(=O)N1CCC(CNC(=O)c2cccnc2Cl)CC1)c1cccs1 | 1.44% (inactive)
Cc1nn(-c2ccccc2)c2c1C(c1cccc([N+](=O)[O-])c1)N(c1ccccc1)C(=O)N2 (stereo unspecified) | 2.5% (inactive)
CNC(=S)N1N=C(c2ccccc2)CC1c1ccc(Br)cc1 (stereo unspecified) | -1.01% (inactive)
Cc1cc(C(=O)CSc2nc(N)cc(=O)[nH]2)c(C)n1-c1cccc(F)c1 | -3.64% (inactive)

SMILES | activation
Cc1[nH]nc2c1C(c1ccc(Br)cc1)NC2=O (stereo unspecified) | 0.07% (inactive)
CCC(c1nc2ccccc2[nH]1)n1c(=O)c(-c2cccs2)nc2ccccc21 (stereo unspecified) | 1.53% (inactive)
COC(=O)C[C@@H]1CC[C@@H]2[C@@H](COc3ccc(NC(=O)Nc4ccc(F)c(F)c4)cc3C(=O)N2C)O1 | 0.28% (inactive)
Cc1cc(C)c2nc(N3CCC(C(=O)NCCN4CCOCC4)CC3)sc2c1 | 1.84% (inactive)
COc1ccc(NCc2nnc(SCc3ccccc3)n2-c2ccc(OC)cc2)cc1 | 1.53% (inactive)
Cc1ccc(-c2nc3ccc(Br)cn3c2Cc2ccccc2C(F)(F)F)cc1 | 12.4% (active)
CC(CO)N1CCS(=O)(=O)CC1 (stereo unspecified) | 0.38% (inactive)
CC(C)c1ccc(C(=O)NCCCc2ccccc2)cc1 | 9.47% (inactive)
CN1CCN(S(=O)(=O)c2ccc(NC(=O)c3ccco3)cc2)CC1 | 3.6% (inactive)
C[C@H]1[C@H](NC(=O)c2cccc(N(C)C)c2)CC[C@@]23CCCN2C(=O)CCC[C@@H]13 | 4.78% (inactive)
O=C(NCCS(=O)(=O)N1CCN(c2ccccc2F)CC1)c1ccc(Br)o1 | 0.09% (inactive)
C(=N\Nc1ccc2ccccc2n1)/c1ccc2c(c1)OCO2 | 11.2% (active)
COc1ccc(C#CCNCc2ccc(OC)cc2OC)cc1 | -1.32% (inactive)
CN(Cc1c(F)cccc1Cl)C(=O)CNC(=O)c1ccc2c(c1)OCO2 | 7.57% (inactive)
O=C(Nc1nnc(SCc2c(Cl)cccc2Cl)s1)C1CCCO1 (stereo unspecified) | 3.2% (inactive)
CC(=O)c1cc(C#N)c(SCC(=O)C(C)(C)C)nc1C | 27.1% (active)
COc1ccc(-n2c(SCC(=O)NC3CCCC3)nnc2-c2ccncc2)cc1 | -0.49% (inactive)
CCCCn1c(N)c(N(CC(C)C)C(=O)CSc2ccc([N+](=O)[O-])cc2)c(=O)[nH]c1=O | 2.08% (inactive)
Brc1ccc(C2CC(c3ccccc3)=Nc3ccccc3N2)cc1 (stereo unspecified) | 17.3% (active)
CC1=C(N2CCN(c3ncccn3)CC2)CCC1=O | 1.9% (inactive)
CC(OC(=O)Cc1ccc(F)cc1)C(=O)N1CCc2ccccc21 (stereo unspecified) | 0.83% (inactive)
Cc1ccnc(NC(=O)CNC(=O)c2ccccc2)c1 | 2.39% (inactive)
